Source: paper PMC10668032, “Altered binding affinity of SIX1-Q177R correlates with enhanced WNT5A and WNT pathway effector expression in Wilms tumor”
In all, about 33,000 sequences were measured (“e-score”: median about -0.05, highest 2% from about 0.38 on). Only a selection was taken, and the highest values are over-represented in it overall.

The sequences below were run against T1, SIX1-Q177R homeodomain (human, UniProt Q15475 108-198, Q177R) (assay: universal protein binding microarray; Universal all-10-mer PBM (8x60K, AMADID 030236), 300 nM GST-tagged protein, Alexa Fluor 488 anti-GST; buffer, salt, pH and temperature not stated (as in Berger); high values mean tight binding). Settings: protein: ivt; tags: N-terminal GST; dsDNA, one strand shown.
T1 sequence: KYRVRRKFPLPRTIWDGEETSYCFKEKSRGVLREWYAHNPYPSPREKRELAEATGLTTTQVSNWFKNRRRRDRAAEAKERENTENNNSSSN
How it was run: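 After in vitro transcription/translation, GST-tagged homeodomains were quantified against a recombinant GST standard curve by anti-GST western blot. They were then placed in duplicate at 300 nM final concentration on universal 'all 10-mer' protein binding microarrays of 8×60K format.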

Sequence | binding signal
ACCTCAAC | 0.27 ± 0.0213 E-score
CACCATTA | 0.266 ± 0.00672 E-score
CGGAGTCA | 0.356 ± 0.0051 E-score
TGCACCAA | 0.211 ± 0.0149 E-score
GGGTTTCA | 0.15 ± 0.00187 E-score
CAACCACG | 0.155 ± 0.0108 E-score
CGGGATCC | 0.209 ± 0.0344 E-score
GTGCTCCA | 0.183 ± 0.0244 E-score
GAGACACA | 0.241 ± 0.0428 E-score
CTGACTCC | 0.2326 ± 0.00123 E-score
CAACACAA | 0.182 ± 0.0648 E-score
ACCACGCA | 0.24 ± 0.0201 E-score
ACACCCAC | 0.4683 ± 0.00307 E-score
AGTGTATG | 0.36 ± 0.013 E-score
GTGTAGTA | 0.464 ± 0.0137 E-score
TCGGATAA | 0.194 ± 0.0204 E-score
GCTGACAC | 0.444 ± 0.00725 E-score
CACTACCA | 0.227 ± 0.00878 E-score
CTACACCC | 0.4824 ± 0.00332 E-score
CAGGGTGG | 0.161 ± 0.0171 E-score
ACTTACAC | 0.449 ± 0.0178 E-score
AAACTACA | 0.184 ± 0.032 E-score
CCGACCAG | 0.161 ± 0.0337 E-score

Sequence | binding signal
CTTGTGTA | 0.154 ± 0.0563 E-score
AGGAGTAT | 0.168 ± 0.0487 E-score
AGTGTTGG | 0.3564 ± 0.000735 E-score
CCGCAACA | 0.17 ± 0.0293 E-score
GTGGACAC | 0.419 ± 0.0259 E-score
AACCGTGT | 0.3792 ± 0.0033 E-score
CCGAGTGA | 0.156 ± 0.00131 E-score
GCGTGTGA | 0.347 ± 0.0138 E-score
CCTTACAC | 0.439 ± 0.0105 E-score
ACCCCACC | 0.327 ± 0.05 E-score
CACCGAAG | 0.283 ± 0.0113 E-score
CACACCTC | 0.403 ± 0.00914 E-score
TATACCCA | 0.192 ± 0.0317 E-score
CTGTGCAC | 0.216 ± 0.0216 E-score
AACTACAC | 0.445 ± 0.0094 E-score
AGTATCAG | 0.266 ± 0.0112 E-score
TGTAGACA | 0.2571 ± 0.000438 E-score
CACCTGTC | 0.224 ± 0.0498 E-score
CGTATACG | 0.153 ± 0.0218 E-score
ACGTGTAT | 0.321 ± 0.0343 E-score
CACCACCA | 0.329 ± 0.0106 E-score
CCGTGCAC | 0.198 ± 0.0196 E-score
AATGACCC | 0.181 ± 0.0204 E-score

Sequence | binding signal
CCCCCGGC | 0.2104 ± 0.00182 E-score
CTAACACA | 0.209 ± 0.00581 E-score
CCCGATTA | 0.166 ± 0.0206 E-score
CCCGAGAC | 0.204 ± 0.023 E-score
AGACCCCC | 0.214 ± 0.0497 E-score
AGGTCGTG | 0.264 ± 0.0209 E-score
ACACTCAC | 0.39 ± 0.00873 E-score
ACCCGAGT | 0.259 ± 0.0341 E-score
ACACGACT | 0.411 ± 0.00971 E-score
GGATCCGA | 0.217 ± 0.0131 E-score
ACACTTAT | 0.349 ± 0.02 E-score
CTGTGACA | 0.21 ± 0.00229 E-score
GGGTATGA | 0.186 ± 0.0167 E-score
ATAATACA | 0.166 ± 0.023 E-score
ACTATATC | 0.178 ± 0.0197 E-score
CCCCCCAG | 0.162 ± 0.0223 E-score
CACTTTAC | 0.221 ± 0.0328 E-score
GGGTTTAA | 0.232 ± 0.0257 E-score
AGGTGTTG | 0.448 ± 0.00602 E-score
TGTCATAA | 0.1985 ± 0.00132 E-score
CAGACACG | 0.353 ± 0.0179 E-score
GCCGTGTA | 0.419 ± 0.00774 E-score
GGCGGATA | 0.22 ± 0.0151 E-score

Sequence | binding signal
GCGGAGTA | 0.241 ± 0.0385 E-score
TCGGTGCA | 0.232 ± 0.0114 E-score
ATACCGGG | 0.213 ± 0.0219 E-score
ACTCCGTG | 0.253 ± 0.00334 E-score
CACTTAGG | 0.229 ± 0.00363 E-score
CGACACCG | 0.4907 ± 0.00417 E-score
ACGTGTGG | 0.218 ± 0.0138 E-score
GTGTCTTA | 0.3629 ± 0.00242 E-score
ACCAATAC | 0.1574 ± 0.000269 E-score
CGTATACA | 0.241 ± 0.0194 E-score
GTGTTGGA | 0.414 ± 0.0127 E-score
ACAGTGTC | 0.387 ± 0.00426 E-score
AAGTGTAC | 0.391 ± 0.0232 E-score
AATGACTC | 0.245 ± 0.00746 E-score
CACCGTAC | 0.365 ± 0.0199 E-score
GTATCCGA | 0.312 ± 0.0026 E-score
GGACCCCC | 0.26 ± 0.0595 E-score
ACGCGGCG | 0.229 ± 0.0107 E-score
ATCACACG | 0.318 ± 0.0128 E-score
ACCCTTAC | 0.158 ± 0.0125 E-score
